# Source: PubChem BioAssay (several laboratories)
# KLF5 inhibitor: inhibitors of KLF5 expression. actives 0.23% (n = 290,000). DLD-1 KLF5 promoter-luciferase reporter, luminescence. AID 1700. inhibition, % at 5 µM;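 active means inhibition above a per-plate limit of that plate's mean compound inhibition plus 3 SD, cut at about 60% in these data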;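 further: 0% = DMSO wells and 100% = LY294002 at 200 µM; higher means less KLF5 promoter-driven luciferase light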
# aSyn 5UTR inh: 5' untranslated region of α-synuclein, MLPCN primary screen | alpha-synuclein 5'UTR reporter, inhibitor activity | inhibition, % (tested at 7.5 µM) | actives 0.82% (n = 300,000) | AID 1813; in the data active means inhibition above about 60%;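 further: H4 neuroglioblastoma cells stably carrying SNCA 5'UTR luciferase fusion; 0% = DMSO wells and 100% = positive control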
# BaF3 tox: parental Ba/F3 viability inhibition as JAK2V617F counter-screen | actives 1.1% (n = 220,000) | inhibition, % at 5.6 µM | CellTiter-Glo ATP luminescence;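 active means inhibition above a per-campaign cutoff, the mean inhibition of all tested compounds plus 3 SD, cut at about 27% in these data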;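 further: 0% = DMSO wells and 100% = JAK Inhibitor I control wells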
# IEC-6 tox: IEC-6 cytotoxicity, counter-screen for KLF5 inhibitors; AID 1825; luminescence viability; inhibition, % at 5 µM; actives 0.78% (n = 290,000); in the data active means inhibition above about 22%;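 further: 0% = plate median of test compound wells and 100% = cytotoxic reference compound wells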
# Ba/F3 V617F tox: loss of viability in JAK2V617F-driven Ba/F3 cells | Ba/F3 EpoR-JAK2V617F viability, ATP luminescence | inhibition, % at 5.6 µM | actives 1.1% (n = 220,000);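 active means inhibition above the campaign mean plus 3 SD over all tested compounds, cut at about 24% in these data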;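 further: cytokine-independent growth of Ba/F3 cells driven by EpoR plus mutant JAK2; 0% = DMSO-treated cells and 100% = JAK inhibitor I control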
# APP 5UTR inh: APP translation inhibition | inhibition, % at 2 µM | actives 0.82% (n = 190,000) | SH-SY5Y APP 5'UTR-luciferase reporter, luminescence;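 active means inhibition above a set limit, derived from the sample mean plus 3 SD, cut at about 45% in these data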
# Active calls of the source: *; . = no result shown. A selection: hits, their analogues and other compounds. The true share with any hit is near 2.2%.
SMILES,KLF5 inhibitor,aSyn 5UTR inh,BaF3 tox,IEC-6 tox,Ba/F3 V617F tox,APP 5UTR inh
CC(C)C(=O)NC(c1ccc(Cl)cc1Cl)c1ccc2cccnc2c1O (configuration not stated),79*,92*,.,13,.,.
O=C(CCl)Nc1ccccc1Sc1ccc(Cl)cc1,-31,93*,1,4,0,.
CC(=O)n1cc(-c2ccncc2)c2ccccc21,0,4,8,3,-1,46*
O=C(O)c1cccc(COc2ccccc2Cl)c1,.,103*,.,.,.,.
CCN(CC)CCCNC(=S)N1CCN(c2nc(-c3ccc(F)cc3)cs2)CC1,-10,133*,.,9,.,.
COc1ccc(NC2CCCN(C(=O)c3ccc(C(C)=O)s3)C2)cc1 (configuration not stated),-2,18,.,6,.,.
COc1cc(/C=N/NC(=S)Nc2cccc(C(=O)O)c2)ccc1O,29,70*,6,7,5,12
C=CCN=c1scc(-c2ccccc2)n1/N=C/c1ccccn1,-67,-68,57*,31*,53*,-99
O=C(c1cc2ccccc2o1)N1CCN(c2cccc(Cl)c2)CC1,-61,-3,.,3,.,.
CC(C)[C@H]1C(=O)Nc2ccccc2N1C(=O)N[C@@H](Cc1ccccc1)C(=O)N[C@H](C(=O)O)c1ccccc1,-1,-2,.,-5,.,.
COc1cc(/C=N/O)ccc1OCc1ccc(Cl)cc1,-254,-97,4,-1,-3,-191
CN(Cc1cn(C)nc1-c1ccc(Oc2ccccc2)cc1)C1CCOC1 (configuration not stated),-13,18,4,-2,-1,.
CN(C(=O)CSc1n[nH]c(-c2cccs2)n1)C1CCS(=O)(=O)C1 (configuration not stated),.,21,.,.,.,.
CN1C2C=C3C(C#N)=C(N)C(C#N)(C#N)[C@H](c4c(F)cccc4F)[C@H]3C1CC2 (some centres not stated),-9,21,4,3,3,47*
O=C(Nc1ccccc1F)C1CCN(S(=O)(=O)c2cccc3nonc23)CC1,18,15,.,0,.,.
COCn1c(-c2ccc(OC)cc2)nc2ccccc21,-97,-192,6,4,2,-118
Oc1c(CN2CCCC(C(F)(F)F)C2)cc(Cl)c2ccccc12 (configuration not stated),3,-6,.,4,.,.
CCOC(=O)c1ccc2c(c1)N(CC#N)C(=O)C(C)(C)O2,-25,-3,3,1,1,0
C/C(=N\NC(=O)c1cc(-c2cccnc2)nc2ccccc12)c1ccc(O)cc1O,3,105*,5,3,-1,66*
O=C(NCc1ccc(Cl)cc1)c1cccc(NC2=NC3CS(=O)(=O)CC3S2)c1 (configuration not stated),-37,2,.,3,.,.
CC(=O)NC(c1ccco1)c1ccc2cccnc2c1O (configuration not stated),28,77*,8,18,9,55*
N#CC(C#N)=C1C=CC=CN1/C(=C\c1ccco1)C(=O)c1ccc(-c2ccccc2)cc1,-15,.,2,2,22,92*
COc1ccc2nc(-c3ccccc3)[nH]c2c1,-116,-71,8,4,4,-178
N/C(=N\OC(=O)c1cccc2ccccc12)c1ccccn1,-17,102*,2,12,0,.
CCn1c(C)[n+](Cc2ccccc2)c2ccc(C(=O)OC)cc21,-12,2,37*,-7,16,-9
SMILES,KLF5 inhibitor,aSyn 5UTR inh,BaF3 tox,IEC-6 tox,Ba/F3 V617F tox,APP 5UTR inh
Cc1ccc(NC(=O)c2ccc(NS(=O)(=O)c3c(C)noc3C)cc2)cc1C,-33,8,2,6,0,-9
O=[N+]([O-])c1ccc(/C=N/Nc2ncccc2[N+](=O)[O-])s1,.,-9,.,.,.,.
C(=N\Nc1nc2ccccc2[nH]1)/c1cccc2cccnc12,26,73*,50*,0,91*,.
CCCC(=O)Nc1ccc(C(=O)NNC(=O)COc2ccc(Br)c(C)c2)cc1,-21,9,0,6,2,50*
Cc1ccc(-c2nc3cc(C)ccc3o2)cc1,-134,73*,2,-4,-4,-175
COc1ccccc1Nc1nc(NCC(C)C)nc(N)c1[N+](=O)[O-],-21,77*,-3,3,-3,.
COc1ccc(C(=O)NCCNC(=O)c2cnccn2)cc1OC,-18,-7,.,-1,.,.
COCC(=O)N1CCC(Oc2ccc(C(=O)NCCCC3CCCC3)cc2)CC1,-26,29,.,-2,.,.
Cc1ccc(OCC(=O)Nc2ccc3c(c2)nc(CCN2CCN(C)CC2)n3C)cc1,-8,105*,2,-1,0,.
C=CCN(CC(=O)NCC1CCCO1)C(=O)CCC(=O)Nc1cc(C)on1 (configuration not stated),-1,2,93*,-1,-4,1
Cc1cc(C(=O)N/N=C/c2cc(Br)cc(Br)c2OC(=O)c2cccc(F)c2)n[nH]1,-5,70*,4,12,-1,36
CN1/C(=C\C(=S)NC(=O)c2cccc(Br)c2)C(C)(C)c2ccccc21,7,-14,64*,1,59*,-10
O=C(COC(=O)c1ccc(O)cc1O)Nc1ncc(Cl)cc1Cl,.,-5,.,.,.,.
Cn1cc(C(=O)N/N=C/c2c(O)ccc3ccccc23)ccc1=O,32,96*,7,-6,1,50*
CC(=O)c1ccc(NC(=O)c2cnn3ccccc23)cc1,54,79*,3,10,1,-105
CC(=C/c1ccccc1)/C=N/NC(=O)c1ccc2nc[nH]c2c1,-17,-56,9,-1,0,18
CCCCC#Cc1ccc2c(c1)COc1c3ccccc3nn1-2,.,-53,.,.,.,.
Cc1nn(-c2ccc(F)cc2)c(C)c1/C=C/C(=O)N1CCNC(=O)C1,-1,19,11,0,3,-19
CC(NC(=O)CCc1nnc(-c2ccc(-c3ccccc3)cc2)o1)c1nccs1 (configuration not stated),-86,89*,7,-8,-1,34
CC(=O)c1c(N2CCCCC2)nc(=S)n(-c2ccccc2)c1C,-12,6,41*,-1,23,11
Oc1ccc(C(=S)N2CCN(c3cccc(Cl)c3)CC2)cc1,-12,14,4,6,4,1
CCOC(=O)c1c(NC(=O)c2ccc(S(=O)(=O)N3CCOCC3)cc2)sc2c1CCN(C)C2,-14,.,33*,2,-3,-2
CC(=O)c1cccc(N=c2scc(-c3ccc(S(=O)(=O)N4CCOCC4)cc3)n2CCO)c1,-27,12,47*,4,43*,17
CC1CCC(C(C)C)C(OCC(O)C[N+]2(C)CCCCC2)C1 (configuration not stated),-33,11,50*,2,28*,4
Cc1cc(=O)n2nc(N3CCCC3C(=O)Nc3ccc(C(C)C)cc3)sc2n1 (configuration not stated),-21,-5,.,-2,.,.
